Test results taken from PubChem BioAssay (EPA / NIEHS).
Records with an inconclusive call do not appear. Calls of active or inactive are those of the source. How the source made its calls, unless noted: active means hit-call score of the fitted dose curve at least 0.9, where 1 is the maximum; inconclusive means response in the unintended direction; inactive means score below 0.9.

Assays:
[1] = TOX21_p53_BLA_p2_viability: Viability Assessment in the Tox21 HCT-116 p53 Agonism Beta-lactamase Assay, Phase 2 (AID 2283591);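 further: compound exposure lasted 16 h at 37 °C; actives lower the ATP signal meaning cytotoxicity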
Procedure, shortened: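 Cytotoxicity readout: CellTiter-Glo ATP luminescence, 30 min at room temperature, after the beta-lactamase read. Cells were HCT116 exposed 16 h at 37C to compounds pin-transferred at 217-fold dilution from DMSO stocks.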

[2] = target: Cellular tumor antigen p53 (Homo sapiens) (UniProt P04637); test: TOX21_p53_BLA_p2_ratio: Tox21 HCT-116 p53 Agonism Beta-lactamase Assay, Ratio, Phase 2 (AID 2283592)
Procedure, shortened: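 Read-out is the blue/green (460/530 nm, 405 nm excitation) ratio after 2 h CCF4-AM loading, fitted as gain versus DMSO. Compounds, pinned at 217-fold dilution from DMSO stocks, stayed 16 h on HCT-116 beta-lactamase reporter cells seeded 5 h earlier.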

[3] = TOX21_p53_BLA_p3_viability: Viability Assessment in the Tox21 HCT-116 p53 Agonism Beta-lactamase Assay, Phase 3 (AID 2283593);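 further: cells exposed to compound for 16 h before reading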
Procedure, shortened: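 Cellular ATP was quantified by CellTiter-Glo luminescence, read after 30 min at room temperature. Beforehand, HCT116 cells (4000/well) received compound 5 h post-seeding, 217-fold diluted from DMSO, then incubated 16 h at 37C.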

[4] = target: Cellular tumor antigen p53 (Homo sapiens) (UniProt P04637); test: TOX21_p53_BLA_p3_ratio: Tox21 HCT-116 p53 Agonism Beta-lactamase Assay, Ratio, Phase 3 (AID 2283596)
Procedure, shortened: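 Cells were seeded at 4000/well, rested 5 h at 37C, then dosed with DMSO compound solutions (217-fold dilution) for 16 h. CCF4-AM substrate was loaded for 2 h at room temperature, and the 460/530 nm emission ratio was fitted for gain of signal versus DMSO.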

[5] = TOX21_p53_BLA_p4_viability: Viability Assessment in the Tox21 HCT-116 p53 Agonism Beta-lactamase Assay, Phase 4 (AID 2283597);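 further: hits lower the luminescence signal meaning cytotoxicity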
Procedure, shortened: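 Cytotoxicity as reduced cellular ATP (CellTiter-Glo luminescence, 30 min room temperature), measured in the same wells following the CCF4 FRET p53 reading. Human HCT-116 cells received compounds in DMSO (217-fold dilution) for 16 h.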

[6] = TOX21_p53_BLA_p5_viability: Viability Assessment in the Tox21 HCT-116 p53 Agonism Beta-lactamase Assay, Phase 5 (AID 2283600)
Procedure, shortened: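 Viability came from CellTiter-Glo ATP luminescence, read after 30 min at room temperature. Before this, HCT-116 p53-bla cells (4000/well) had 16 hours of compound exposure at 37C, with DMSO stocks diluted 217-fold on transfer.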

[7] = target: Cellular tumor antigen p53 (Homo sapiens) (UniProt P04637); test: TOX21_p53_BLA_p4_ratio: Tox21 HCT-116 p53 Agonism Beta-lactamase Assay, Ratio, Phase 4 (AID 2283601)
Procedure, shortened: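 Signal is the blue/green (460nm/530nm) ratio of cleaved versus uncleaved CCF4-AM substrate, read after 2 h substrate loading. Cells were HCT116 carrying the p53-responsive beta-lactamase reporter, dosed 16 h at 37C, 5% CO2; CellTiter-Glo measured in parallel.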

[8] = system: Brachyury (BRA) Protein Expression, Deisenroth Lab, TBXT (gene 6862); test: CCTE_Deisenroth_DEVTOX-GLR_legacy_Bra: (Legacy) CCTE's DevTox GLR-Endo Assay Evaluation of Brachyury (BRA) Protein Expression, Deisenroth Lab (AID 2284329; active means hit-call score of the fitted dose curve at least 0.9, where 1 is the maximum; inactive means score below 0.9)
Procedure, shortened: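 Percent Bra-positive cells, scored by high-content imaging against a threshold of 5x BMAD over the undifferentiated control median, with the 0.2% DMSO median subtracted. RUES2-GLR cultures were dosed twice at 24 h intervals across a 48 h differentiation, at 1 nM–200 uM in ten steps, with n=4 replicates.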

[9] = CCTE_Deisenroth_DEVTOX-GLR_legacy_CellCount: (Legacy) Viability Assessment in CCTE's DevTox GLR-Endo Assay, Deisenroth Lab (AID 2284331; active means hit-call score of the fitted dose curve at least 0.9, where 1 is the maximum; inactive means score below 0.9); settings: actives raise or lower the signal
Procedure, shortened: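 Seed RUES2-GLR 24 h; differentiate 48 h, dosing at 0 and 24 h; fix, stain nuclei; image 5 fields/well; count nuclei. Conc. 1 nM - 200 uM, single technical replicate, n=4 experiments; bidirectional fit vs 0.2% DMSO.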

[10] = system: SRY-box transcription factor 2 (SOX2) Protein Expression, Deisenroth Lab, SOX2 (gene 6657); test: CCTE_Deisenroth_DEVTOX-GLR_legacy_Sox2: (Legacy) CCTE's DevTox GLR-Endo Assay Evaluation of SRY-box transcription factor 2 (SOX2) Protein Expression, Deisenroth Lab (AID 2284346; active means hit-call score of the fitted dose curve at least 0.9, where 1 is the maximum; inactive means score below 0.9)
Procedure, shortened: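 Percent Sox2-positive cells was scored by high-content imaging of 5 fields per well. Positivity cutoff was 5x BMAD over the directed endoderm control, and the DMSO median was subtracted. Cells were RUES2-GLR, dosed twice at 24-h intervals over 48 h of differentiation (1 nM-200 uM).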

[11] = system: Brachyury (BRA) Protein Expression, TBXT (gene 6862); test: CCTE_Deisenroth_DEVTOX-GLR_Endo_BRA: CCTE's DevTox GLR-Endo Assay Evaluation of Brachyury (BRA) Protein Expression, Deisenroth Lab (AID 2284417; active means hit-call score of the fitted dose curve at least 0.9, where 1 is the maximum; inactive means score below 0.9)
Procedure, shortened: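 Percent BRA+ (mesoderm) RUES2-GLR cells after 48 h differentiation with two exposures, 1 nM - 200 uM; 0.2% DMSO control subtracted.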

[12] = CCTE_Deisenroth_DEVTOX-GLR_Endo_CellCount: Viability Assessment in CCTE's DevTox GLR-Endo Assay, Deisenroth Lab (AID 2284420; active means hit-call score of the fitted dose curve at least 0.9, where 1 is the maximum; inactive means score below 0.9)
Procedure, shortened: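 Percent change in nuclear-stain cell counts versus 0.2% DMSO, from high-content imaging over 5 fields per well. Over a 48 h endoderm differentiation, RUES2-GLR cells received two doses 24 h apart across a 1 nM–200 uM series, with n=4.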

[13] = system: SRY-box transcription factor 17 (SOX17) Protein Expression, Deisenroth Lab, SOX17 (gene 64321); test: CCTE_Deisenroth_DEVTOX-GLR_Pluri_SOX17: CCTE's DevTox GLR-Pluri Assay Evaluation of SRY-box transcription factor 17 (SOX17) Protein Expression, Deisenroth Lab (AID 2284427)
Procedure, shortened: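 The endpoint is SOX17+ cells as a fraction of cell count, corrected for the 0.2% DMSO control and obtained by high-content fluorescence imaging of fixed cells. Cells were RUES2-GLR under a 48-hour endoderm differentiation, dosed twice at 24-hour intervals over 1 nM–200 uM.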

[14] = ACEA_ER_AUC_viability: ACEA Biosciences xCELLigence Real-Time Cell Analysis on Estrogen Receptor Agonism for Viability (AID 2283782);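 further: hit means loss of impedance signal meaning reduced cell growth or viability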
Procedure, shortened: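 Viability endpoint: reduced impedance area under the curve relative to DMSO, recorded by real-time electrode sensing over ~80 h of continuous exposure. Duplicate plates of T47D in hormone-depleted medium; eight concentrations, 1:4 dilutions, 100 uM maximum.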

Measured: AC50

Chain of Cellular tumor antigen p53 (Homo sapiens) (P04637 whole entry, looked up): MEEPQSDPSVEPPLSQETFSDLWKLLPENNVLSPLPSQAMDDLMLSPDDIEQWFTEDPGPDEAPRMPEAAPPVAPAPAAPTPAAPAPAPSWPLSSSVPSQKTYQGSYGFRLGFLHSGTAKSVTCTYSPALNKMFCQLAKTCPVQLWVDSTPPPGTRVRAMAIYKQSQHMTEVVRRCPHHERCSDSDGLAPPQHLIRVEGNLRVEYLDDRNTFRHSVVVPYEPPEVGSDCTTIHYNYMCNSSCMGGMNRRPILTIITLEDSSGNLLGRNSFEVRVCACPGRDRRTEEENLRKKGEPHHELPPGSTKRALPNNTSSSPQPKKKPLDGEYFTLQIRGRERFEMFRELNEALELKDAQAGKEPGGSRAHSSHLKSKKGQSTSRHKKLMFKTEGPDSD

O=C(c1ccc(F)cc1)C1CCN(CCn2c(=O)[nH]c3ccccc3c2=O)CC1
active: [9] 58.8 µM | [10] 9.92 µM | [11] 70 µM | [12] 58.4 µM | [13] 100 µM
not listed: [14]
inactive: all other assays above

CCCCCCCCCI
inactive: [1] | [2] | [3] | [4] | [5] | [6] | [7]

O=[N+]([O-])c1cccc(I)c1
inactive: [1] | [2] | [3] | [4] | [5] | [6] | [7]

CC1(C)CC(N)CC(C)(C)N1
inactive: [1] | [2] | [3] | [4] | [5] | [6] | [7] | [14]

CC1(S(=O)(=O)O)CC(=O)c2ccccc2C1=O (configuration not stated)
active: [2] 34.5 µM | [4] 43.4 µM
inactive: [1] | [3] | [5] | [6] | [7]
